Assay results published in PubChem BioAssay AID1159580 (chemical genetic matrix, 2015).
Screen size: about 5,500 compounds; about 2,000 (36%) were called active. Roughly 18% stayed inconclusive and do not appear here. The list shows a part of the results. A number with no mark means an inactive call. Rule as the data show it: active = normalized growth mostly below about 0.91 (no sharp cut-off); inconclusive = no clear call, values can overlap the other calls; inactive = mostly above about 0.92.

Assay: chemical genetic growth profiling, strain panel (AID 1159580);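 also: tested at 20 µM; growth read once vehicle control cultures reached saturation at 30 °C; 1 = growth at the plate median or of vehicle wells; lower values mean less growth of the strain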
Details: S. cerevisiae deletion strains, growth OD
[1] = locus YAR019C, strain CDC15, hits give low values
[2] = locus YBL105C, strain PKC1, hits give low values
[3] = locus YBR135W, strain CKS1, hits give low values
[4] = locus YBR136W, strain MEC1, hits give low values
[5] = locus YBR160W, strain CDC28, hits give low values
[6] = locus YDL017W, strain CDC7, hits give low values
[7] = locus YDL028C, strain MPS1, hits give low values
[8] = locus YDL101C, strain DUN1, hits give low values
[9] = locus YDL108W, strain KIN28, hits give low values
[10] = locus YDL132W, strain cdc53, hits give low values
[11] = locus YDL214C, strain PRR2, hits give low values
[12] = locus YDR052C, strain DBF4, hits give low values
[13] = locus YDR054C, strain cdc34, hits give low values
[14] = locus YDR226W, strain ADK1, hits give low values
[15] = locus YDR477W, strain SNF1, hits give low values
[16] = locus YER123W, strain YCK3, hits give low values
[17] = locus YER133W, strain GLC7, hits give low values
[18] = locus YFL009W, strain cdc4, hits give low values
[19] = locus YFL029C, strain CAK1, hits give low values
[20] = locus YFR003C, strain YPI1, hits give low values
[21] = locus YFR019W, strain FAB1, hits give low values
[22] = locus YFR028C, strain CDC14, hits give low values
[23] = locus YGR040W, strain KSS1, hits give low values
[24] = locus YGR052W, strain FMP48, hits give low values
[25] = locus YGR092W, strain DBF2, hits give low values
[26] = locus YHR030C, strain SLT2, hits give low values
[27] = locus YHR079C, strain IRE1, hits give low values
[28] = locus YHR082C, strain KSP1, hits give low values
[29] = locus YHR205W, strain SCH9, hits give low values
[30] = locus YIL147C, strain SLN1, hits give low values
[31] = locus YJL095W, strain BCK1, hits give low values
[32] = locus YJL128C, strain PBS2, hits give low values
[33] = locus YJL157C, strain FAR1, hits give low values
[34] = locus YJR016C, strain ILV3, hits give low values
[35] = locus YJR066W, strain TOR1 (second series), hits give low values
[36] = locus YJR066W, strain TOR1, hits give low values
[37] = locus YKL048C, strain ELM1, hits give low values
[38] = locus YKL067W, strain YNK1, hits give low values
[39] = locus YKL101W, strain HSL1, hits give low values
[40] = locus YKL193C, strain SDS22, hits give low values
[41] = locus YKL203C, strain TOR2, hits give low values
[42] = locus YLR113W, strain HOG1, hits give low values
[43] = locus YLR133W, strain CKI1, hits give low values
[44] = locus YLR403W, strain SFP1, hits give low values
[45] = locus YML070W, strain DAK1, hits give low values
[46] = locus YMR001C, strain CDC5, hits give low values
[47] = locus YMR205C, strain PFK2 (second series), hits give low values
[48] = locus YMR277W, strain FCP1, hits give low values
[49] = locus YNL006W, strain LST8, hits give low values
[50] = locus YNL020C, strain ARK1, hits give low values
[51] = locus YNL161W, strain CBK1, hits give low values
[52] = locus YNL183C, strain NPR1, hits give low values
[53] = locus YNL207W, strain RIO2, hits give low values
[54] = locus YNL222W, strain SSU72, hits give low values
[55] = locus YNL307C, strain MCK1 (second series), hits give low values
[56] = locus YOL078W, strain AVO1, hits give low values
[57] = locus YOL136C, strain PFK27, hits give low values
[58] = locus YOR061W, strain CKA2, hits give low values
[59] = locus YOR119C, strain RIO1, hits give low values
[60] = locus YOR231W, strain MKK1, hits give low values
[61] = locus YOR329C, strain SCD5, hits give low values
[62] = locus YPL031C, strain PHO85, hits give low values
[63] = locus YPL153C, strain RAD53, hits give low values
[64] = locus YPL204W, strain HRR25, hits give low values
[65] = locus YPL209C, strain IPL1, hits give low values
[66] = locus YPL256C, strain CLN2, hits give low values
[67] = locus YPR025C, strain CCL1, hits give low values
[68] = locus YPR106W, strain ISR1, hits give low values
[69] = locus YPR111W, strain DBF20, hits give low values
[70] = strain NNK1, hits give low values
[71] = strain TSCII, hits give low values

Compound: NC(=Nc1ccc(F)cc1)SCc1c(Cl)cccc1Cl
- normalized growth [1]: 0.992
- normalized growth [2]: 0.99
- normalized growth [3]: 0.985
- normalized growth [4]: 0.984
- normalized growth [5]: 0.986
- normalized growth [6]: 0.99
- normalized growth [7]: 0.983
- normalized growth [8]: 0.996
- normalized growth [9]: 0.985
- normalized growth [10]: 0.986
- normalized growth [11]: 0.954
- normalized growth [12]: 0.992
- normalized growth [13]: 0.991
- normalized growth [14]: 0.985
- normalized growth [15]: 0.96
- normalized growth [16]: 0.923
- normalized growth [17]: 0.954
- normalized growth [18]: 0.987
- normalized growth [19]: 0.994
- normalized growth [20]: 0.99
- normalized growth [21]: 0.96
- normalized growth [22]: 0.989
- normalized growth [23]: 0.947
- normalized growth [24]: 0.981
- normalized growth [25]: 0.978
- normalized growth [26]: 0.985
- normalized growth [27]: 0.962
- normalized growth [28]: 1.05
- normalized growth [29]: 0.962
- normalized growth [30]: 0.99
- normalized growth [31]: 0.954
- normalized growth [32]: 0.938
- normalized growth [33]: 0.961
- normalized growth [34]: 0.991
- normalized growth [35]: 0.99
- normalized growth [36]: 1.09
- normalized growth [37]: 0.967
- normalized growth [38]: 0.962
- normalized growth [39]: 0.945
- normalized growth [40]: 0.989
- normalized growth [41]: 1.03
- normalized growth [42]: 0.882
- normalized growth [43]: 0.975
- normalized growth [44]: 0.975
- normalized growth [45]: 0.944
- normalized growth [46]: 0.991
- normalized growth [47]: 0.961
- normalized growth [48]: 0.989
- normalized growth [49]: 0.982
- normalized growth [50]: 0.971
- normalized growth [51]: 0.988
- normalized growth [52]: 1.06
- normalized growth [53]: 0.994
- normalized growth [54]: 0.988
- normalized growth [55]: 0.987
- normalized growth [56]: 0.986
- normalized growth [57]: 0.958
- normalized growth [58]: 0.975
- normalized growth [59]: 1.02
- normalized growth [60]: 0.985
- normalized growth [61]: 0.99
- normalized growth [62]: 0.952
- normalized growth [63]: 0.964
- normalized growth [64]: 0.989
- normalized growth [65]: 0.994
- normalized growth [66]: 0.962
- normalized growth [67]: 0.98
- normalized growth [68]: 0.981
- normalized growth [69]: 0.982
- normalized growth [70]: 0.992
- normalized growth [71]: 1

Compound: Cc1c(C)c(C)c(CSC(N)=Nc2ccc(F)cc2)c(C)c1C
- normalized growth [1]: 0.996
- normalized growth [2]: 0.997
- normalized growth [3]: 0.994
- normalized growth [4]: 0.997
- normalized growth [5]: 0.997
- normalized growth [6]: 0.999
- normalized growth [7]: 0.995
- normalized growth [8]: 1.01
- normalized growth [9]: 0.992
- normalized growth [10]: 1
- normalized growth [11]: 0.944
- normalized growth [12]: 1
- normalized growth [13]: 0.998
- normalized growth [14]: 0.995
- normalized growth [15]: 0.931
- normalized growth [16]: 0.894
- normalized growth [17]: 0.937
- normalized growth [18]: 1.01
- normalized growth [19]: 0.993
- normalized growth [20]: 1
- normalized growth [21]: 0.946
- normalized growth [22]: 1.01
- normalized growth [23]: 0.932
- normalized growth [24]: 0.959
- normalized growth [25]: 0.975
- normalized growth [26]: 0.946
- normalized growth [27]: 0.953
- normalized growth [28]: 1.02
- normalized growth [29]: 0.967
- normalized growth [30]: 0.992
- normalized growth [31]: 0.925
- normalized growth [32]: 0.942
- normalized growth [33]: 0.936
- normalized growth [34]: 0.998
- normalized growth [35]: 0.93
- normalized growth [36]: 1.05
- normalized growth [37]: 0.966
- normalized growth [38]: 0.955
- normalized growth [39]: 0.943
- normalized growth [40]: 0.999
- normalized growth [41]: 0.999
- normalized growth [42]: 0.823 (active)
- normalized growth [43]: 0.969
- normalized growth [44]: 0.953
- normalized growth [45]: 0.921
- normalized growth [46]: 0.993
- normalized growth [47]: 0.953
- normalized growth [48]: 1
- normalized growth [49]: 1
- normalized growth [50]: 0.969
- normalized growth [51]: 1
- normalized growth [52]: 1.03
- normalized growth [53]: 0.998
- normalized growth [54]: 1.01
- normalized growth [55]: 0.969
- normalized growth [56]: 0.998
- normalized growth [57]: 0.945
- normalized growth [58]: 0.972
- normalized growth [59]: 1
- normalized growth [60]: 0.97
- normalized growth [61]: 0.996
- normalized growth [62]: 0.929
- normalized growth [63]: 0.942
- normalized growth [64]: 0.95
- normalized growth [65]: 0.999
- normalized growth [66]: 0.902
- normalized growth [67]: 1
- normalized growth [68]: 0.99
- normalized growth [69]: 0.99
- normalized growth [70]: 0.995
- normalized growth [71]: 0.998
